About 7,900 targets were measured; listed, in parts, are those with a hit and a random draw of the rest. About 0.6% of all pairs of compound and target were hits. A number with no mark means an inactive call.
Assays:
Test in all cases: log2 fold change, soluble protein after heating vs DMSO (PISA); higher = thermal stabilisation; K562 cells, 10 uM, 30 min; active = over 0.2 and 3.5 SD of the protein, either way, in both replicates (recomputed)
[1] = compound: C#Cc1cccc(Nc2ncnc3cc(OCCOC)c(OCCOC)cc23)c1 [erlotinib]
Procedure, shortened: (§1)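 Quantification of soluble protein used TMTpro 16plex LC-MS/MS, with channel sums equalised. Samples were the supernatant after 21,000xg for 90 min of pooled aliquots from K562 cells (2×10^6 cells/mL) treated with 10 μM compound for 30 min, heated for 3 min over 48°C-58°C, and extracted in PBS with 0.5% NP-40 at 4°C. Values, from duplicates, describe thermal stability against control samples on a log2 fold-change scale.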

[2] = compound: C/C(=N\NC(=O)C1=CC(=CC=C1)S(=O)(=O)N2CCOCC2)/C3=C(C=CC(=C3)Cl)O
Procedure, shortened: as §1

[3] = compound: C1=CC(=C(C=C1Cl)C2=NC3=NC=CN=C3C(=N2)NC4=CC=NC=C4)F
Procedure, shortened: as §1

[4] = compound: C1=CC(=CC=C1C2=NC3=C(N2)C=C(C=C3)C(=O)N)OC4=CC=C(C=C4)Cl
Procedure, shortened: as §1

[5] = compound: C1=CC2=C(C=CC(=C2)/C=C\3/C(=O)NC(=NCC4=CC=CS4)S3)N=C1
Procedure, shortened: as §1

[6] = compound: C1=CC2=NC=CN=C2C=C1/C=C/3\C(=O)NC(=O)S3
Procedure, shortened: as §1

[7] = compound: C1=CC=C(C=C1)C2=NC(=C(N2)C3=CC=NC=C3)C4=CC(=C(C=C4)Cl)O
Procedure, shortened: as §1

[8] = compound: C1=CC=C2C(=C1)C3=NNC4=CC=CC(=C43)C2=O
Procedure, shortened: as §1

[9] = compound: C1CCN(C1)C(=O)NC2=CC=CC(=C2)NC3=NC=C(C(=N3)NCCC4=CN=CN4)Br
Procedure, shortened: as §1

[10] = compound: C1CN(CCC1(CC2=CC=C(C=C2)Cl)N)C3=NC=NC4=C3C=CN4
Procedure, shortened: as §1

[11] = compound: C1COCCN1CCN2C3=CC=CC=C3N=C2NC(=O)C4=CC(=CC=C4)[N+](=O)[O-] [IRAK-1-4 Inhibitor I]
Procedure, shortened: as §1

[12] = compound: C=CC(=O)N1CCC[C@@H](n2nc(-c3ccc(Oc4ccccc4)cc3)c3c(N)ncnc32)C1 [ibrutinib]
Procedure, shortened: as §1

[13] = compound: CC(=O)c1cnc2ccc(-c3cc(Cl)c(O)c(Cl)c3)nc2c1N[C@H]1CC[C@H](CN(C)C)CC1
Procedure, shortened: as §1

[14] = compound: CC(C)(C)Cn1c(N)nc2ccc(-c3[nH]c(C(C)(C)C)nc3-c3ccc(F)cc3)nc21 [ralimetinib]
Procedure, shortened: as §1

[15] = compound: CC(C)(O)CC(=O)NCCn1ccc2ncnc(Nc3ccc(Oc4cccc(C(F)(F)F)c4)c(Cl)c3)c21
Procedure, shortened: as §1

[16] = compound: CC(C)C1=C2N=C(C=C(N2N=C1)NCC3=CC=CC=C3)NCCCCCCN
Procedure, shortened: as §1

[17] = compound: CC(C)C[C@@H](C=O)NC(=O)[C@H](CC(C)C)NC(=O)[C@H](CC(C)C)NC(=O)OCc1ccccc1
Procedure, shortened: as §1

[18] = compound: CC(C)N(C[C@H]1O[C@@H](n2cnc3c(N)ncnc32)[C@H](O)[C@@H]1O)[C@H]1C[C@@H](CCc2nc3cc(C(C)(C)C)ccc3[nH]2)C1 [pinometostat]
Procedure, shortened: as §1

[19] = compound: CC1=C(C(CC(=O)N1)C2=CC=C(C=C2)C(F)(F)F)C(=O)NC3=C(C=C4C(=C3)C=NN4)F
Procedure, shortened: as §1

[20] = compound: CC1=C(C2=C(C=C1)C(=O)C3=CC=CC=C3N2CCCN)C
Procedure, shortened: as §1

Sequence of UniProt Q16644 (Q16644 whole entry, looked up): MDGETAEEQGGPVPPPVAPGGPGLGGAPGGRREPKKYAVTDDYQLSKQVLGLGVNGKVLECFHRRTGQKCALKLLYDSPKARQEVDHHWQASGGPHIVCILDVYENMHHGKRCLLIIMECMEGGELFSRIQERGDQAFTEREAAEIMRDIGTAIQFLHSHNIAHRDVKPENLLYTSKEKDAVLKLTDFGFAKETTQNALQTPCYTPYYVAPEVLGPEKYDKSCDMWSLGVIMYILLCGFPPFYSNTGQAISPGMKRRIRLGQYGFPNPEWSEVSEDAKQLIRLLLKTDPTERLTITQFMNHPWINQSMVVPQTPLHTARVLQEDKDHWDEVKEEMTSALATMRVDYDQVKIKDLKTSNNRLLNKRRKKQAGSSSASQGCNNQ
Sequence of UniProt Q9Y2E5 (Q9Y2E5 whole entry, looked up): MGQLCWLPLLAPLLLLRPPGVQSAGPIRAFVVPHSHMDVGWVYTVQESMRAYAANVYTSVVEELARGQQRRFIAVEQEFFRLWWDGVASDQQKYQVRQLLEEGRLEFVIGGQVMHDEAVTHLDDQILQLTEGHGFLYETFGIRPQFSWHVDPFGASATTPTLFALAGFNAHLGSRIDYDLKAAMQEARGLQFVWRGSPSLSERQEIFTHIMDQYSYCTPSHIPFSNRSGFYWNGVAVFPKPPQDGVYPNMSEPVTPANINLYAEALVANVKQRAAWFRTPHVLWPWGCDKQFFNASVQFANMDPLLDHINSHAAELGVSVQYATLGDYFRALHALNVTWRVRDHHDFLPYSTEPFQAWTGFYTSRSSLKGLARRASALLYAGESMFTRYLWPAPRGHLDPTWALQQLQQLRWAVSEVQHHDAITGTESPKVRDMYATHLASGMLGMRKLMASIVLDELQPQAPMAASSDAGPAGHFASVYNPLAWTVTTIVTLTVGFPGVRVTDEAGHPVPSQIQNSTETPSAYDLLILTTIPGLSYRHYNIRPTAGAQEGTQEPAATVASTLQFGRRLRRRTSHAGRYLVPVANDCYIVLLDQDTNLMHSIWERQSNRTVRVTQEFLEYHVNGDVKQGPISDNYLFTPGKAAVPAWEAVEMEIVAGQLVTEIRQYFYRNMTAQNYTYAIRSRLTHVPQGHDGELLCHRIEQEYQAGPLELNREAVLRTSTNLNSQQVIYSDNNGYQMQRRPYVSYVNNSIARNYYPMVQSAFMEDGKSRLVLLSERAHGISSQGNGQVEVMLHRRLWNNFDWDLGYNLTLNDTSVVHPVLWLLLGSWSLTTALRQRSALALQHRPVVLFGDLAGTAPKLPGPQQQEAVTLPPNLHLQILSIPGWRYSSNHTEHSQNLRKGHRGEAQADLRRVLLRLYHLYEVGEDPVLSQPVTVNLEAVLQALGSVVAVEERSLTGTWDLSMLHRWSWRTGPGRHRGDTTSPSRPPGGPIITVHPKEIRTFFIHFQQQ
Sequence of UniProt Q9Y2U8 (Q9Y2U8 whole entry, looked up): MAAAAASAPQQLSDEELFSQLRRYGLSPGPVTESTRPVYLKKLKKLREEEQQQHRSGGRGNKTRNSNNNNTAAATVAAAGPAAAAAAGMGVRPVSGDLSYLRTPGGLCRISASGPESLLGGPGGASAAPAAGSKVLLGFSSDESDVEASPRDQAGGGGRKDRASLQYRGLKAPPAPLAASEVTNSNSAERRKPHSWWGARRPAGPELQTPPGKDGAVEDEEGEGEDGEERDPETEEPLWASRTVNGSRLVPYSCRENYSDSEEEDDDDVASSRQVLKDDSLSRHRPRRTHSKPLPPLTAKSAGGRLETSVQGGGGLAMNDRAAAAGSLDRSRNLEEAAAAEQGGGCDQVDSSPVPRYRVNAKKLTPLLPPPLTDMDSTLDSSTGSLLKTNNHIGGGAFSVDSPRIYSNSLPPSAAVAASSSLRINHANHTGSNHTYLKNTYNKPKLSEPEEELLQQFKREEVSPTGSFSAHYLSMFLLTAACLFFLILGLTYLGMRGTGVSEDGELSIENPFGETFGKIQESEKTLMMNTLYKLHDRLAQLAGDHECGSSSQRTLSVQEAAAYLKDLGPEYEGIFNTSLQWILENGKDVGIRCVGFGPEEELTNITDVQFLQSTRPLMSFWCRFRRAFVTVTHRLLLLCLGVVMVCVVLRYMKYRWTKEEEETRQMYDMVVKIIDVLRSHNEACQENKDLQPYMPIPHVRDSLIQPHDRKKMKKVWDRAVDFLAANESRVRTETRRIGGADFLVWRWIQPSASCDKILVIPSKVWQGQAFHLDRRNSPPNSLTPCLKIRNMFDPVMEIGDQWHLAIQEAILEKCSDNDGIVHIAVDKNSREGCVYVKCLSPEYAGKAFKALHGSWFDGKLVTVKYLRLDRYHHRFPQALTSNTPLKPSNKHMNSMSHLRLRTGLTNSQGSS
Sequence of UniProt Q08431 (Q08431 whole entry, looked up): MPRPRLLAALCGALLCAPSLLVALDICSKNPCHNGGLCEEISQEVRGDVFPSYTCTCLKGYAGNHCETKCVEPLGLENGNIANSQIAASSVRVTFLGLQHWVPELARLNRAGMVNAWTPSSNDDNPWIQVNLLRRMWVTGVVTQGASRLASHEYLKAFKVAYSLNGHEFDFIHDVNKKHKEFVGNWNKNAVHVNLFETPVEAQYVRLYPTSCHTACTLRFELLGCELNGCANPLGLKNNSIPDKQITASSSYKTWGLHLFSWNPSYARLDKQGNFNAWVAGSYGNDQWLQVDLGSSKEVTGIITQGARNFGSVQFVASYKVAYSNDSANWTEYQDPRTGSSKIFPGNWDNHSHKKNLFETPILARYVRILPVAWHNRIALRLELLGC
Sequence of UniProt Q9UBF1 (Q9UBF1 whole entry, looked up): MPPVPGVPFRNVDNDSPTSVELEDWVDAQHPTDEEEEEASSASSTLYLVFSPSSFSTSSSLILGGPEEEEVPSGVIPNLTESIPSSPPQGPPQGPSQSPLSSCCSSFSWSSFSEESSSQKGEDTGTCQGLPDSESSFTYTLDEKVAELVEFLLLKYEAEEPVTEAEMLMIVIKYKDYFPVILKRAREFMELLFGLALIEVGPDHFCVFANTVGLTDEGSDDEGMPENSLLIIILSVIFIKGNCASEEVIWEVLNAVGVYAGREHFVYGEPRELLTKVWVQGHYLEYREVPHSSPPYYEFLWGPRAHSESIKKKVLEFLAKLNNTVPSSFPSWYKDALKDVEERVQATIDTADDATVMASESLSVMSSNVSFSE
Sequence of UniProt Q16539 (Q16539 whole entry, looked up): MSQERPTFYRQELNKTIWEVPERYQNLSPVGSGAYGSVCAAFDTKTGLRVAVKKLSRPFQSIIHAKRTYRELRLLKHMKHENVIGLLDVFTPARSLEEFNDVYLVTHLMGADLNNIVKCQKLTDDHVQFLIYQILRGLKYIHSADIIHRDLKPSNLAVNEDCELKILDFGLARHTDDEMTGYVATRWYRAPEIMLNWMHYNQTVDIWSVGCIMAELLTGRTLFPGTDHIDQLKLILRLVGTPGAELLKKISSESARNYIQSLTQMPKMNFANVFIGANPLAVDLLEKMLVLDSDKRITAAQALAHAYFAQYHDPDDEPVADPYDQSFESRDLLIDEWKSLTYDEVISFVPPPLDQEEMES
Sequence of UniProt Q07666 (Q07666 whole entry, looked up): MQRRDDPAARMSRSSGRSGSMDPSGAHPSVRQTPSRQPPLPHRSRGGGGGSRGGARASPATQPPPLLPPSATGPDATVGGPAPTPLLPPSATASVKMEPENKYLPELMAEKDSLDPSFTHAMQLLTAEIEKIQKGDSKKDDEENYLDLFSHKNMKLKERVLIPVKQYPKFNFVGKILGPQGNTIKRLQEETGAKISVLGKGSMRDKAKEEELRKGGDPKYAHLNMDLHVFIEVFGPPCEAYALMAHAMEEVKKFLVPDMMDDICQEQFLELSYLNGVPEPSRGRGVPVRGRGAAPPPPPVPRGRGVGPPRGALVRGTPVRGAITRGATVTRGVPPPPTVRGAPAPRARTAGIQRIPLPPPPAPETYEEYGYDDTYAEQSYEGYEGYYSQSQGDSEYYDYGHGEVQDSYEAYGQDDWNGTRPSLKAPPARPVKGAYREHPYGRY

Target | log2 fold change [1] | log2 fold change [2] | log2 fold change [3] | log2 fold change [4] | log2 fold change [5] | log2 fold change [6] | log2 fold change [7] | log2 fold change [8] | log2 fold change [9] | log2 fold change [10] | log2 fold change [11] | log2 fold change [12] | log2 fold change [13] | log2 fold change [14] | log2 fold change [15] | log2 fold change [16] | log2 fold change [17] | log2 fold change [18] | log2 fold change [19] | log2 fold change [20]
KHDRBS1 (UniProt Q07666) | -0.023 | 0.042 | -0.076 | 0.029 | -0.088 | 0.046 | 0.027 | 0.014 | -0.029 | -0.084 | -0.069 | 0.038 | -0.002 | 0.016 | 0.073 | -0.039 | 0.017 | -0.052 | -0.012 | 0.621 (active)
LEMD3 (UniProt Q9Y2U8) | 0.102 | 0.091 | 0.109 | -0.007 | 0.003 | -0.05 | -0.01 | 0.169 | -0.063 | -0.029 | 0.04 | 0.03 | -0.173 | -0.082 | -0.09 | -0.056 | 0.039 | -0.026 | 0.068 | 0.101
MAPKAPK3 (UniProt Q16644) | 0.034 | -0.012 | 0.431 (active) | -0.041 | 0.024 | -0.069 | 0.256 | 0.029 | 0.021 | -0.054 | 0.031 | 0.006 | 0.332 (active) | 0.413 (active) | -0.103 | -0.121 | -0.151 | -0.039 | -0.008 | 0.045
MAGEC2 (UniProt Q9UBF1) | -0.026 | 0.024 | -0.099 | -0.018 | -0.003 | 0.03 | -0.011 | -0.004 | -0.022 | 0.051 | -0.003 | -0.02 | 0.108 | 0.093 | 0.058 | -0.059 | 0.05 | -0.003 | -0.035 | -0.318 (active)
MAN2B2 (UniProt Q9Y2E5) | -0.035 | 0.005 | -0.008 | -0.003 | 0.076 | 0.025 | -0.07 | 0.063 | -0.02 | -0.186 | 0.086 | -0.079 | -0.171 | 0.029 | -0.033 | -0.078 | 0.043 | 0.089 | 0.064 | -0.048
MAPK14 isoform 2 (UniProt Q16539) | 0.313 | -0.051 | 0.936 (active) | -0.136 | 0.01 | -0.013 | 1 (active) | 0.207 | 0.021 | -0.102 | -0.011 | 0.001 | 1.01 (active) | 1.48 (active) | -0.096 | -0.218 | -0.089 | -0.141 | -0.152 | -0.013
MFGE8 (UniProt Q08431) | -0.135 | -0.032 | -0.149 | 0.045 | -0.059 | -0.024 | 0.024 | 0.095 | -0.041 | -0.066 | -0.058 | 0.016 | 0.269 | 0.152 | 0.105 | 0 | 0.191 | 0.12 | -0.008 | -0.038
KDM1A isoform 2 (UniProt O60341) | 0.059 | 0.039 | 0.006 | -0.028 | 0.075 | -0.015 | 0.059 | -0.026 | -0.03 | -0.069 | -0.014 | 0.014 | -0.123 | 0.175 | -0.111 | -0.041 | 0.031 | 0.046 | 0.012 | -0.05
